Assay results from PubChem BioAssay AID1159580 (chemical genetic matrix, 2015).
The campaign covered roughly 5,500 compounds. About 2,000 (36%) were called active. Roughly 18% stayed inconclusive and do not appear here. Rule as the data show it: active = normalized growth mostly below about 0.91 (no sharp cut-off); inconclusive = no clear call, values can overlap the other calls; inactive = mostly above about 0.92. Some of the results follow.

Assay: chemical genetic growth profiling, strain panel (AID 1159580);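 also: tested at 20 µM; growth read once vehicle control cultures reached saturation at 30 °C; 1 = growth at the plate median or of vehicle wells; lower values mean less growth of the strain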
Conditions: S. cerevisiae deletion strains, growth OD
[1] = locus YBR229C, strain ROT2, active compounds read low
[2] = locus YCL061C, strain MRC1, active compounds read low
[3] = locus YDL101C, strain DUN1, active compounds read low
[4] = locus YEL061C, strain CIN8, active compounds read low
[5] = locus YHR030C, strain SLT2, active compounds read low
[6] = locus YJR075W, strain HOC1, active compounds read low
[7] = locus YLR039C, strain RIC1, active compounds read low
[8] = locus YMR307W, strain GAS1, active compounds read low
[9] = locus YPL241C, strain CIN2, active compounds read low

Measured: normalized growth

N#C/C(=C\N(CCS(=O)(=O)c1ccc(Cl)cc1)Cc1cccs1)S(=O)(=O)c1ccc(Cl)cc1
inactive: locus YAL013W, strain DEP1, active compounds read low 0.999 | [1] 1.01 | [2] 1.02 | [3] 1 | locus YDR150W, strain NUM1, active compounds read low 1.08 | [4] 0.973 | locus YGR078C, strain PAC10, active compounds read low 1.01 | [5] 1.05 | locus YHR087W, strain rtc3, active compounds read low 1.01 | locus YJR043C, strain POL32, active compounds read low 1.03 | [6] 1.04 | locus YKL190W, strain CNB1, active compounds read low 0.987 | [7] 1.06 | locus YLR058C, strain SHM2 (second series), active compounds read low 1 | locus YLR085C, strain ARP6, active compounds read low 0.943 | locus YLR262C, strain YPT6, active compounds read low 1.06 | locus YML094W, strain GIM5, active compounds read low 0.981 | locus YMR219W, strain ESC1, active compounds read low 1 | locus YMR263W, strain SAP30, active compounds read low 1.09 | [8] 1.08 | locus YNL153C, strain GIM3, active compounds read low 1.03 | locus YNL298W, strain CLA4 (second series), active compounds read low 0.947 | locus YNL322C, strain KRE1, active compounds read low 0.996 | locus YNR030W, strain Alg12, active compounds read low 1 | locus YPL055C, strain LGE1, active compounds read low 1.13 | [9] 0.981 | locus YPR135W, strain CTF4, active compounds read low 1.19

COc1c2c(cc3c1OCO3)C13C=C[C@H](OC)CC1N(C2)CC3O (stereo not given in full)
inactive: locus YAL021C, strain ccr4, active compounds read low 0.966 | locus YAL026C, strain drs2, active compounds read low 0.976 | locus YAL030W, strain snc1, active compounds read low 0.996 | locus YBL061C, strain skt5, active compounds read low 0.984 | locus YBR009C, strain hhf1, active compounds read low 1 | locus YBR021W, strain FUR4, active compounds read low 1.06 | locus YBR023C, strain chs3, active compounds read low 0.981 | locus YBR171W, strain sec66, active compounds read low 1 | [1] 1 | locus YBR231C, strain swc5, active compounds read low 1 | locus YBR279W, strain paf1, active compounds read low 0.963 | locus YCL011C, strain gbp2, active compounds read low 0.969 | locus YCL016C, strain dcc1, active compounds read low 0.955 | locus YCL029C, strain bik1, active compounds read low 0.981 | [2] 0.979 | locus YCL069W, strain vba3, active compounds read low 0.991 | locus YCR088W, strain abp1, active compounds read low 0.991 | locus YDL005C, strain med2, active compounds read low 0.976 | locus YDL035C, strain GPR1, active compounds read low 1.03 | locus YDL040C, strain nat1, active compounds read low 1 | locus YDL074C, strain BRE1, active compounds read low 1.01 | [3] 0.985 | locus YDL185W, strain tfp1, active compounds read low 0.961 | locus YDL192W, strain arf1, active compounds read low 0.986 | locus YDR001C, strain nth1, active compounds read low 0.988 | locus YDR069C, strain doa4, active compounds read low 0.963 | locus YDR101C, strain arx1, active compounds read low 1.01 | locus YDR137W, strain rgp1, active compounds read low 0.953 | locus YDR159W, strain sac3, active compounds read low 0.968 | locus YDR162C, strain NBP2, active compounds read low 0.99 | locus YDR195W, strain ref2 0.966 | locus YDR297W, strain sur2, active compounds read low 0.976 | locus YDR318W, strain mcm21, active compounds read low 0.989 | locus YDR334W, strain swr1, active compounds read low 0.978 | locus YDR335W, strain msn5, active compounds read low 0.972 | locus YDR388W, active compounds read low 0.983 | locus YDR392W, strain spt3, active compounds read low 0.915 | locus YDR502C, strain sam2, active compounds read low 0.988 | locus YEL003W, strain gim4, active compounds read low 1 | locus YEL037C, strain rad23, active compounds read low 0.983 | locus YEL061C, strain CIN8 (second series), active compounds read low 0.984 | [4] 1 | locus YER015W, strain faa2, active compounds read low 0.972 | locus YER016W, strain bim1, active compounds read low 0.975 | locus YER110C, active compounds read low 0.97 | locus YER111C, strain swi4, active compounds read low 0.977 | locus YER155C, strain BEM2 (second series), active compounds read low 1.05 | locus YER155C, strain BEM2, active compounds read low 0.997 | locus YER167W, strain BCK2, active compounds read low 0.998 | locus YFR010W, strain ubp6, active compounds read low 1.02 | locus YGL078C, strain dbp3, active compounds read low 0.975 | locus YGL086W, strain mad1, active compounds read low 1 | locus YGL167C, strain pmr1, active compounds read low 0.999 | locus YGL173C, strain kem1, active compounds read low 1.01 | locus YGL227W, strain vid30, active compounds read low 0.987 | locus YGL240W, strain doc1, active compounds read low 1.04 | locus YGL248W, strain PDE1, active compounds read low 0.999 | locus YGL253W, strain hxk2, active compounds read low 0.963 | locus YGR135W, strain pre9, active compounds read low 0.972 | locus YGR252W, strain gcn5, active compounds read low 1.08 | locus YHR013C, strain ard1, active compounds read low 0.956 | locus YHR027C, strain rpn1, active compounds read low 0.989 | [5] 0.986 | locus YHR079C, strain IRE1 (second series), active compounds read low 0.986 | locus YHR094C, strain hxt1, active compounds read low 0.978 | locus YHR129C, strain ARP1, active compounds read low 0.994 | locus YHR142W, strain chs7, active compounds read low 0.951 | locus YHR200W, strain rpn10, active compounds read low 0.992 | locus YIL066C, strain RNR3, active compounds read low 1 | locus YIL073C, strain SPO22, active compounds read low 0.94 | locus YIL125W, strain kgd1, active compounds read low 0.984 | locus YIR030C, strain dcg1, active compounds read low 0.97 | locus YJL092W, strain hpr5, active compounds read low 0.982 | locus YJL095W, strain BCK1 (second series), active compounds read low 0.972 | locus YJL095W, strain BCK1, active compounds read low 0.975 | locus YJL115W, strain asf1, active compounds read low 0.957 | locus YJL129C, strain trk1, active compounds read low 0.95 | locus YJL134W, strain LCB3, active compounds read low 0.99 | locus YJL154C, strain vps35, active compounds read low 0.977 | locus YJL164C, strain tpk1, active compounds read low 1.02 | locus YJL166W, strain qcr8, active compounds read low 0.989 | locus YJL168C, strain set2, active compounds read low 0.985 | locus YJL187C, strain SWE1 (second series), active compounds read low 0.98 | locus YJL187C, strain SWE1, active compounds read low 0.987 | [6] 1 | locus YKL009W, strain mrt4, active compounds read low 0.992 | locus YKL068W, active compounds read low 0.98 | locus YKL085W, strain MDH1 (second series), active compounds read low 1 | locus YKL085W, strain MDH1, active compounds read low 1 | locus YKL160W, strain elf1, active compounds read low 0.95 | locus YKR001C, strain vps1, active compounds read low 0.99 | locus YKR026C, strain gcn3, active compounds read low 0.993 | locus YKR091W, strain srl3, active compounds read low 0.978 | locus YLL001W, strain dnm1, active compounds read low 0.996 | locus YLL026W, active compounds read low 0.98 | locus YLL041C, strain sdh2, active compounds read low 0.98 | locus YLR027C, strain aat2, active compounds read low 0.996 | [7] 1 | locus YLR058C, strain SHM2, active compounds read low 0.994 | locus YLR102C, strain apc9, active compounds read low 0.988 | locus YLR221C, strain rsa3, active compounds read low 1.04 | locus YLR258W, strain gsy2, active compounds read low 0.981 | locus YLR262C, strain YPT6 (second series), active compounds read low 1 | locus YLR268W, strain sec22, active compounds read low 1.02 | locus YLR320W, strain mms22, active compounds read low 1.02 | locus YLR342W, strain FKS1 (second series), active compounds read low 1.08 | locus YLR342W, strain FKS1, active compounds read low 0.988 | locus YLR357W, strain rsc2, active compounds read low 0.981 | locus YLR370C, strain arc18, active compounds read low 0.971 | locus YLR371W, strain rom2, active compounds read low 0.957 | locus YLR384C, strain iki3, active compounds read low 0.978 | locus YLR418C, strain cdc73, active compounds read low 1.01 | locus YML016C, strain PPZ1, active compounds read low 0.999 | locus YML032C, strain rad52, active compounds read low 1 | locus YML120C, strain ndi1, active compounds read low 1 | locus YML124C, strain tub3, active compounds read low 0.982 | locus YMR058W, strain fet3, active compounds read low 0.979 | locus YMR078C, strain ctf18, active compounds read low 0.967 | locus YMR125W, strain sto1, active compounds read low 0.98 | locus YMR129W, active compounds read low 0.965 | locus YMR205C, strain PFK2, active compounds read low 1.02 | locus YMR223W, strain ubp8, active compounds read low 0.986 | locus YMR231W, strain pep5, active compounds read low 0.993 | [8] 1.23 | locus YNL067W, strain RPL9B, active compounds read low 0.974 | locus YNL071W, strain lat1, active compounds read low 0.993 | locus YNL128W, strain TEP1, active compounds read low 0.985 | locus YNL209W, strain ssb2, active compounds read low 0.963 | locus YNL233W, strain BNI4, active compounds read low 1.01 | locus YNL248C, strain rpa49, active compounds read low 0.938 | locus YNL250W, strain rad50, active compounds read low 0.983 | locus YNL271C, strain bni1, active compounds read low 0.992 | locus YNL298W, strain CLA4, active compounds read low 0.985 | locus YNL307C, strain MCK1, active compounds read low 0.991 | locus YNL322C, strain KRE1 (second series), active compounds read low 0.983 | locus YNR049C, strain mso1, active compounds read low 0.954 | locus YNR052C, strain pop2, active compounds read low 0.977 | locus YOL012C, strain htz1 0.827 | locus YOL147C, strain pex11, active compounds read low 0.983 | locus YOR001W, strain rrp6, active compounds read low 1.05 | locus YOR061W, strain CKA2, active compounds read low 0.993 | locus YOR069W, strain VPS5, active compounds read low 0.986 | locus YOR070C, strain gyp1, active compounds read low 0.974 | locus YOR080W, strain dia2, active compounds read low 0.964 | locus YOR083W, strain WHI5, active compounds read low 0.928 | locus YOR106W, strain vam3, active compounds read low 0.957 | locus YOR136W, strain idh2, active compounds read low 0.992 | locus YOR144C, strain elg1, active compounds read low 0.99 | locus YOR184W, strain ser1, active compounds read low 1.04 | locus YOR265W, strain rbl2, active compounds read low 0.99 | locus YOR270C, strain vph1, active compounds read low 0.973 | locus YOR290C, strain snf2, active compounds read low 0.956 | locus YOR316C, strain cot1, active compounds read low 0.983 | locus YPL051W, strain arl3, active compounds read low 0.963 | locus YPL078C, strain atp4, active compounds read low 0.96 | locus YPL106C, strain sse1, active compounds read low 0.984 | locus YPL240C, strain hsp82, active compounds read low 0.992 | [9] 0.988 | locus YPR119W, strain clb2, active compounds read low 0.981 | locus YPR141C, strain kar3, active compounds read low 0.968 | locus YPR163C, strain tif3, active compounds read low 0.996 | locus YPR167C, strain met16, active compounds read low 0.981 | strain wtn01, active compounds read low 1.01
